For orientation: inhibition means the change of the read-out against control, counted positive when it falls.

The whole screen tested about 96,000 compounds, of which about 19,000 (20%) were called active. These entries were drawn from the full list. A number with no mark means an inactive call.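 How the source made its calls: active means blocking of liver enzyme CYP2C9 beyond about 50% at 5 µM (limit read from the data); inactive means the rest.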

The assay deals with Cytochrome P450 2C9 (Homo sapiens) (UniProt P11712). Nature of the assay: blockers of cytochrome P450 2C9 activity – biochemical, luminescence, ADME assay, primary screen (AID 777). The conditions noted are these: CYP2C9 Supersomes, luciferin-H conversion, at 5 µM, active compounds read high.
Sequence of Cytochrome P450 2C9 (Homo sapiens) (P11712 whole entry, looked up): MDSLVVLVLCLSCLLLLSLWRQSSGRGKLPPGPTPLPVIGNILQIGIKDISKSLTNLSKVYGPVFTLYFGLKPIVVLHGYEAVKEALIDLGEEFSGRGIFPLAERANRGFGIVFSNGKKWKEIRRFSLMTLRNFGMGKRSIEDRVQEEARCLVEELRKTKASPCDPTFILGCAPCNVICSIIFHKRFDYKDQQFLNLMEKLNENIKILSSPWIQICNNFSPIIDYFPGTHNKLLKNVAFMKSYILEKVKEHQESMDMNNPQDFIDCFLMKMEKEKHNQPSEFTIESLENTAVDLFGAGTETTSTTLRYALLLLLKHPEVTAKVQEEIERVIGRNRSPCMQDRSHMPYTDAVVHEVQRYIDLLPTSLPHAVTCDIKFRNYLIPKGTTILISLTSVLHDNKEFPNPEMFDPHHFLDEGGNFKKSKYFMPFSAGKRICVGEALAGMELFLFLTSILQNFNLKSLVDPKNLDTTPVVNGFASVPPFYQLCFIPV
Consider `CCC1CCCCN1CCCNC(=O)Cn1nc(-c2ccccc2)ccc1=O` (stereo not given), for which the inhibition was 9.1%. In the case of `O=C(/C=C/c1ccco1)Nc1cccc(-c2nc3ccccc3[nH]2)c1` it was 81.3% (active); in that of `CCOC(=O)c1c(N)sc(C(C)=O)c1C`, 25.8%.

With `Oc1c(C(c2ccccn2)N2CCOCC2)ccc2cccnc12` (stereo not given), the inhibition was -11.4%. With `Cc1noc(/C=C/c2ccco2)c1S(=O)(=O)N1CCC(C(=O)N2CCc3ccccc32)CC1`, the inhibition is 76.9% (active). In the case of `COc1cccc(N(CC(=O)Nc2cccc(F)c2)S(C)(=O)=O)c1` it was 45.4%. To `O=P(c1ccc2c(c1)OCCO2)(N1CCOCC1)N1CCOCC1` belongs 24.8%; to `COc1ccc(NS(=O)(=O)c2ccc(NC(=O)C(C)(C(F)(F)F)C(F)(F)F)cc2)nn1`, 12.4%.

For the compound `CN(C)c1ccc(CNC23CN4CN(CN(C4)C2)C3)cc1`, the inhibition was -4.7%. To `Cc1noc(NS(=O)(=O)c2ccc(NC(=O)C34CCC(CC3)C4)cc2)c1C` belongs 0.8%; to `COc1cc(Cl)c(S(=O)(=O)N2CCN(Cc3ccc4c(c3)OCO4)CC2)cc1Cl`, 20.7%; to `C=C(C)Cn1c(N2CCCC2)nc2c1c(=O)[nH]c(=O)n2C`, -5%. Take `CC(C)(C)c1cc(C(=O)NCc2cccnc2)ccn1`: the inhibition was 12.2%. To `O=c1[nH]c2c(c(=O)n1Cc1ccccc1)CCC2` belongs -27.1%. In the case of `CCOC(=O)N1CCC(NC(=O)Cn2cc3c(n2)CCCCC3)CC1` it was -10.8%.

Regarding `Brc1cnc(N2CCCC2)nc1N1CCCCC1`, the inhibition is -15.1%. In the case of `C[C@H](NC(=O)OC(C)(C)C)c1nnc(SCC(=O)Nc2ccc(Br)cc2)o1` it was 50.7% (active). On to `CN1C(=O)c2ccc(NC(=O)C3CCCCC3)cc2C1=O`, for which the inhibition is 3.3%.

Turning to `CCOC(=O)c1nnn(CC(=O)Nc2cccc(F)c2)c1C(=O)OCC`, the inhibition was 60.3% (active).

For `COc1ccc(Cn2cccc(NC(=O)Nc3ccc(C#N)cc3)c2=O)cc1`, the inhibition was 14.3%. For the compound `CN(C)c1cc(N)c2ccccc2n1` (tested in a mixture with another compound), the inhibition was -21.6%. To `O=C(CNC(=O)c1cc2c(s1)CCC2)Nc1ccccc1Br` belongs 30%. To `CCn1c(=N)n(CC(=O)c2cccc(OC)c2)c2ccccc21` belongs -13.2%; to `O=C(CSc1ncccn1)NCCc1ccccc1`, 17%.

`CC(C)(CCl)C(=O)Nc1ccc(Sc2ccc(F)cc2)cc1`: the inhibition is 84.9% (active).

With `CN1CCN(CC(O)COCc2ccc3c(c2)OCO3)CC1` (stereo not given), the inhibition was -13.3%.

On to `COc1ccc2oc(=O)c(C(=O)O)cc2c1`, for which the inhibition was -6.4%. Regarding `Cn1sc(NC(=O)c2ccccc2)nc1=O`, the inhibition was 19.9%. `CN1/C(=C\C(=O)c2oc3ccccc3c2N)C(C)(C)c2ccccc21`: the inhibition is 47.6%. To `CCOc1cc(/C=N/n2cnnc2)c(Br)cc1O` belongs 43.2%; to `CCCNC(=O)NCc1ccc(N2CCCC2=O)cc1`, 17.2%; to `NC(=O)COc1ccc(/C=N/NC(=O)C2CCCN2S(=O)(=O)c2ccc(Cl)cc2)cc1` (stereo not given), 67.3% (active).

With `COc1cccc(-c2nn(C)c3sc(C(=O)N4CCN(c5ccccc5)CC4)cc23)c1`, the inhibition was 68.5% (active).

For `COc1ccc(-c2csc(N3CCN(Cc4ccc5c(c4)OCO5)CC3)n2)cc1`, the inhibition was -14.4%. Consider `CC(C)c1nc(-c2ccccn2)no1`, for which the inhibition is 3.9%. Consider `CCOCCOCCC(C(=O)O)P(=O)(c1ccccc1)c1ccccc1` (stereo not given), for which the inhibition was -7.7%. Take `CCOC(=O)N1CCN(S(=O)(=O)c2ccc(C(=O)Nc3ccc(F)cc3F)cc2)CC1`: the inhibition was 18.7%. To `COC(=O)CN(c1nc(C)c(Cl)c(OC)n1)S(=O)(=O)c1ccc(C)cc1` belongs 34.3%. Consider `O=C(CS(=O)(=O)Cc1ccccc1)Nc1cccnc1`, for which the inhibition is -3.4%. For `O=C(CC1(O)C(=O)N(CN2CCOCC2)c2ccccc21)c1ccccc1` (stereo not given), the inhibition is -1%. `Cc1ccc(-c2noc(CSc3nnc(-c4cccs4)n3C)n2)cc1`: the inhibition was 13%. As to `O=C(NC1=NCCS1)c1ccc(Cl)s1`, the inhibition was 3.9%.

With `O=C(CSC1=Nc2ccccc2C2=NC(CC(=O)NCc3ccco3)C(=O)N12)NCc1ccco1` (stereo not given), the inhibition was 65.1% (active).

For the compound `CC1(C)CC(=O)c2cc(OCC(=O)NCC3CCCO3)ccc2O1` (stereo not given), the inhibition is 18.5%. To `c1ccc(-c2nnc(SCc3nc4ccccc4[nH]3)o2)cc1` belongs 50.9% (active); to `Nc1ccc(C(=O)OCC(=O)NC2CCCc3ccccc32)cc1[N+](=O)[O-]` (stereo not given), -4.1%. In the case of `CCc1c(C)nc2cc(-c3cccs3)[nH]n2c1=O` it was 30.3%; in that of `C=CCNc1nnc(SCC(=O)N2CCCCC2)c2ccccc12`, -25.8%. To `CCCCc1nnc(NC(=O)CS(=O)(=O)Cc2ccccc2)s1` belongs 44.7%; to `O=C(COc1ccccc1)NCc1ccc2c(c1)OCO2`, 32.4%.

In the case of `O=S(=O)(N1CCCCC1)N1CCNCC1`, the inhibition was -27.8%. To `O=C(CN1CCN(c2ccc(F)cc2)CC1)Nc1cccc(C(F)(F)F)c1` belongs 82.8% (active). As to `Cc1ccc(S(=O)(=O)NCCN2CCOCC2)cc1C`, the inhibition is 21.9%. In the case of `Cc1cccc(C)c1NC(=O)CCCSc1nnc(-c2ccco2)n1-c1ccccc1` it was 25.6%. In the case of `N#Cc1cccc(CSc2nnc(CCCO)n2-c2ccccc2)c1` it was 11.5%; in that of `O=C(Nc1ccc2ccccc2c1)Nc1ccc2snnc2c1`, 19.3%; in that of `Cc1ccc(N2C(=O)C(Cc3ccccc3)NC2=S)cc1` (stereo not given), 78.4% (active). In the case of `CC1CC(C)CN(CC(=O)Nc2ccc(S(N)(=O)=O)cc2)C1` (stereo not given) it was 15.7%; in that of `COc1ccc(-n2nnnc2SCC(=O)Nc2ccccc2)cc1`, -7.3%; in that of `CCCc1ccc(OCC(=O)NNC(=S)NC(=O)c2ccco2)cc1`, 65.8% (active). In the case of `COc1ccccc1-c1nc(C(F)(F)F)c(OC)o1`, the inhibition is 17%. For the compound `Cc1ccc(CS(=O)(=O)CCC(=O)NC2CC2)cc1`, the inhibition was -3.7%. In the case of `Cc1nonc1OCCn1nnnc1N` it was 6.3%; in that of `O=C(O)c1ccccc1NC(=S)NC(NC(=O)c1ccccc1[N+](=O)[O-])C(Cl)(Cl)Cl` (stereo not given), 72.3% (active).

Take `O=C(NC1CCCC1)c1ccc(Br)s1`: the inhibition was 33.9%. In the case of `Cc1ccc(-c2cc(C(=O)Nc3nn[nH]n3)c3ccccc3n2)c(C)c1` it was 23.9%; in that of `Cc1ccc(-n2c(N)c(C(=O)N3CCOCC3)sc2=S)c(C)c1`, 8.6%; in that of `CC1Cc2ccccc2N1CC(=O)Nc1ccc2c(c1)OC(F)(F)O2` (stereo not given), 71.6% (active). To `Cc1cc2c(cc1C)NC(c1ccccn1)C1=C(CC(C)(C)CC1=O)N2` (stereo not given) belongs -11.2%; to `C=CCn1c(C)cc(C(=O)CN2C(=O)c3ccccc3C2=O)c1C`, -61.6%; to `Nc1nonc1-c1noc(-c2ccc(Br)o2)n1`, 2.6%. Turning to `Cc1ccc(CNC(=O)C2CC(=O)N(C3CCCCCCC3)C2)cc1` (stereo not given), the inhibition is -1.3%. To `Cc1cc(-c2ccccc2)n2nc(C)c(-c3ccccc3)c2n1` belongs -9.3%. In the case of `CCOC(=O)Cc1csc(NC(NC(=O)OCC)(C(F)(F)F)C(F)(F)F)n1` it was 22.3%; in that of `Cc1cc(SCC(=O)c2ccccc2)nc(SCC(=O)c2ccccc2)n1`, 66.3% (active). In the case of `COc1ccc(CCNc2ncnc3nc[nH]c23)cc1OC` it was 8.9%; in that of `COc1ccc(C(=O)Cc2cnn(-c3ccccc3)c2)c(O)c1`, 5%.

For `OC(COc1cccc2ccccc12)CN1CCN(c2ccccn2)CC1` (stereo not given), the inhibition is 19.3%. In the case of `CC(C)c1ccc(-c2noc(C3CCCN(S(C)(=O)=O)C3)n2)cc1` (stereo not given) it was 52.2% (active); in that of `CC(C)N(c1ccccc1)c1ncnc(NCCC(=O)O)c1[N+](=O)[O-]`, -1.4%. With `CCN(CC)C(=O)CCC(=O)Nc1ccc(C(=O)OC)cc1`, the inhibition was 8.6%. For the compound `COc1ccc(-c2nnc(SCC(=O)NC3CCCCC3)o2)cc1OC`, the inhibition is 7%.

Regarding `Cc1ccc(-c2nc(CS(=O)CC(=O)N3CCN(c4ncccn4)CC3)c(C)o2)cc1` (stereo not given), the inhibition was 79% (active). In the case of `CCCCOc1ccc(C(=O)NCc2ccco2)cc1` it was 15.5%; in that of `O=C1CSC(c2cccc(F)c2)N1c1ccccc1F` (stereo not given), 3%; in that of `CCc1nc(C)ccc1OCC(=O)N(CC)CC`, -6.3%. For `Cc1ccc(C2C(C#N)C(C#N)N3CCCN23)cc1` (stereo not given), the inhibition is -8.1%. To `COc1ccc(C(C#N)N2N=C(C)CC2(C)C)cc1` (stereo not given) belongs -2.1%; to `CCCCN(CC)CCCNC(=O)CS(=O)(=O)Cc1nc(-c2cccc(OC)c2)oc1C`, -5.6%. With `c1ccc(CC2CCN(c3nc4ccccc4n4cnnc34)CC2)cc1`, the inhibition was 20.5%. In the case of `CC(=O)N1CCN(c2ccc(NCc3ccc(C(C)C)cc3)cc2)CC1` it was 37%.

With `C=CCn1c(Oc2ccc(C(=O)OC)cc2)nc2c1c(=O)n(C)c(=O)n2C`, the inhibition was 8.4%.

For the compound `Cc1ccc(SC(=O)COc2ccc(C)c(C)c2)cc1`, the inhibition was 13.5%. In the case of `COc1ccc(OC)c(CN2C(=O)CCC2(C)C(=O)NC2CCCCCC2)c1` (stereo not given) it was 30%. Consider `O=C(O)CSc1nccn1-c1cccc(Cl)c1`, for which the inhibition was 57.5% (active).

Source of the values: PubChem BioAssay AID777 (Sanford-Burnham Center for Chemical Genomics, 2007).
